# Bioassay records: PubChem, National Center for Advancing Translational Sciences (NCATS)
# This is one part of a sample in which hits are shown more often than they occur.
# IL1B secr inh: inhibitors of inflammasome signaling (IL-1 beta secretion). THP-1 LPS/ATP IL-1B secretion, AlphaLISA, 16 h; stronger effect = lower value. activity change, % at 57.5 µM. 360,000 compounds, 4.7% hits. AID 743279; in the data active = activity change below about -50%; inconclusive = mostly about -30% to -49%
#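 Secreted IL-1B measured by AlphaLISA bead assay after 16 h compound exposure of THP-1 cells; compounds (final up to 57.5 uM) added 1 h before LPS (250 ng/mL) and ATP (1.25 mM) stimulation; lower signal means less secretion.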
# ALOX12 inh: ALOX12 (human) lipoxygenase inhibition; P18054; purified 12hLO, xylenol orange hydroperoxide absorbance; Potency, µM (top dose mostly 108 µM), actives largely listed as inhibitors; 580,000 compounds, 1.1% hits; AID 1671190
# Target sequence (P18054 whole entry, looked up): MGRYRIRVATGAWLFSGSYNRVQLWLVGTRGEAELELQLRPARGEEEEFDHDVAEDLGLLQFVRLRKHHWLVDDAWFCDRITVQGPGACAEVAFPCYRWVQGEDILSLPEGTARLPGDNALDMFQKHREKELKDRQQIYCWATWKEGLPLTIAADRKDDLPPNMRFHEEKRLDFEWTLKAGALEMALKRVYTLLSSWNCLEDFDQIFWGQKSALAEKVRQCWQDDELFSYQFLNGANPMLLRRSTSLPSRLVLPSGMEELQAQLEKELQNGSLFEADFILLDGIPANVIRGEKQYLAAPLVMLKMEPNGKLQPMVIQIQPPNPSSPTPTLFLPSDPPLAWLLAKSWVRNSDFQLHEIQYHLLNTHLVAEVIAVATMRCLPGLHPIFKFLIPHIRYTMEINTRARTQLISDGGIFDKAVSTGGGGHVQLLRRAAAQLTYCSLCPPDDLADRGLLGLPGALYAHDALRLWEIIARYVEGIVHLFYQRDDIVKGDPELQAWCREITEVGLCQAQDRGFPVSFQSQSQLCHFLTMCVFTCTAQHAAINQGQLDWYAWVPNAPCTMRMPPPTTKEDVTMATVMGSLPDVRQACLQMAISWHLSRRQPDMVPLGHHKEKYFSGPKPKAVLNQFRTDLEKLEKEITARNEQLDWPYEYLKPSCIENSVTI
#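 Hydroperoxide product was detected by ferrous iron/xylenol orange as the 573 to 405 nm absorbance ratio. Arachidonic acid at 40 uM (final) was turned over for 30 min at room temperature by 150 nM human 12hLO, pH 7.0 Hepes buffer, after 15 min compound preincubation.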
# HT1080NT lethal: kills 2HG-producing HT-1080-NT fibrosarcoma cells; HT-1080-NT fibrosarcoma viability, CellTiter-Glo ATP luminescence, 48 h; Potency, µM (highest dose often 46.1 µM), hits mostly cytotoxic; 360,000 compounds, 1.6% hits; AID 686970;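 also: NT is the 2HG producing partner of a matched IDH1 knockdown line; nearly all actives have a fitted effect of over 55% in size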
#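 Viability by CellTiter-Glo luminescence after 48 h compound exposure at 37C of HT-1080-NT cells (750/well, RPMI, 5% FBS). % activity scaled between DMSO wells and medium-only wells, then curve-fitted and categorized by curve class.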
# TDP1 cell CPT: DT40-hTDP1 cell growth loss with CPT; chicken DT40 Tdp1-/-;hTDP1 cells + 20 nM CPT, ATP luminescence, 48 h; Potency, µM (series often up to 46.2 µM), usual class: inhibitors; 420,000 compounds, 12% hits; AID 686979; also: nearly all actives have a fitted effect of over 55% in size
#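 Cell growth measured by CellTiter-Glo luminescence after a minimum 48 h, 37 C compound exposure with 20 nM CPT in Tdp1-knockout DT40 cells stably expressing hTDP1, seeded 400/well; qHTS titration format.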
# DT40 TDP1 no CPT: qHTS for Inhibitors of human tyrosyl-DNA phosphodiesterase 1 (TDP1): qHTS in cells in absence of CPT; DT40 Tdp1-/- hTDP1 cells, no CPT, ATP luminescence, 48 h; Potency, µM (highest dose often 46.2 µM), most hits filed as inhibitors; 420,000 compounds, 15% hits; AID 686978, 2013; also: nearly all actives have a fitted effect of over 55% in size
#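 No-CPT arm: Tdp1-/-;hTDP1 DT40 cells (400/well) plus compounds, incubated ≥48 hr at 37 °C. Readout CellTiter-Glo luminescence.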
# HT1080 IDH1KD tx: toxicity to HT-1080 IDH1 knockdown cells (counter line); Potency, µM (titrated, usually from 46.1 µM), actives largely listed as cytotoxic; HT-1080 IDH1 knockdown viability, ATP luminescence, 48 h; 360,000 compounds, 2% hits
#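 CellTiter-Glo luminescence after 48 h compound exposure at 37 degrees C of IDH1-knockdown HT-1080 cells in 5% FBS RPMI. %Activity scaled between DMSO wells and cell-free media wells, with curves fitted and assigned curve classes.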
# A number is an active result; . = inactive; ? = inconclusive; / = not tested or not shown; ! = repeats disagree; [ ] = dose if it differs, or a comment. Unless noted, calls follow the shape of the dose curve; as a rule, active = well fitted curve in the direction sought with a large enough effect; inconclusive = small, poorly fitted or top-dose-only effect, or another doubt; inactive = no such curve, though single readings can be large; an effect the other way counts as inactive or inconclusive.
SMILES,IL1B secr inh,ALOX12 inh,HT1080NT lethal,TDP1 cell CPT,DT40 TDP1 no CPT,HT1080 IDH1KD tx
CCc1ccc(/C=C(/CC(=O)O)c2nc3ccccc3s2)cc1,/,.,/,/,/,/
CC(C)(Oc1ccc(Cl)cc1)C(=O)NCC(c1cccs1)N1CCOCC1 (stereo not drawn),.,.,.,?,18µM,.
Cc1ccccc1OCCn1cc(C(=S)N2CCN(C)CC2)c2ccccc21,?,?,.,?,15µM,.
COc1cccc(CSc2nc3ccccc3cc2C=O)c1,.,.,18µM,1.2µM,1µM,21µM
Cc1cc(NC(=O)CSc2nnnn2-c2ccc(C)c(C)c2)n(-c2ccccc2)n1,/,.,/,/,/,/
CCc1c(C(=O)NCc2ccccc2Cl)[nH]c(C)c1C(C)=O,.,.,.,23µM,16µM,.
CC(NC(=O)c1ccc(Cl)c(Cl)c1)C1CC2CCC1C2 (stereo not drawn),/,.,/,/,/,/
O=C(Nc1cc(C(F)(F)F)ccc1Cl)c1noc2c1CCCC2,/,.,/,/,/,/
CCN1C(=O)[C@H]2[C@@H](c3ccc(-c4ccc(F)cc4)c(OC)c3)N3CCC[C@@]3(C(=O)OC)[C@H]2C1=O,.,?,.,8.2µM,8.2µM,.
CC(C)(C)NC(=O)C(c1ccc(O)cc1)N(C(=O)Cn1nnc(-c2ccc(F)cc2)n1)c1ccccc1F (stereo not drawn),?,.,.,?,16µM,.
CC(C)(C)OC(=O)N(CCc1ccccc1)Cc1ccc(OCc2cccc(NC(=O)C3CCC3)c2)cc1,.,.,.,21µM,15µM,.
CSc1nnc(N2C(=O)C(O)=C(C(=O)c3ccco3)C2c2ccc(F)cc2)s1 (stereo not drawn),.,?,.,.,.,.
O=C(N=C1N=C2C=CC=CN2Cc2ccccc21)c1ccc(S(=O)(=O)N2CCCC2)cc1,.,.,.,.,?,.
CC(=O)N(O)c1ccc(/C=C2\C=Cc3ccccc32)cc1,/,/,/,1.4µM,3.2µM,/
Cc1ccccc1Cn1cc(-c2ccncc2)cc1C(=O)N1CCCC(C)C1 (stereo not drawn),/,.,/,/,/,/
Cc1nc(N2CCOCC2)c2oc3ccccc3c2n1,.,.,.,?,18µM,.
CCc1c(C)sc2c1CCN(Cc1ccccc1)C2c1ccccc1 (stereo not drawn),/,.,/,7.31µM,2.91µM,/
Cc1ccc(C2=Nc3ccccc3N(CC(=O)NCc3ccccc3Cl)C(=O)C2)cc1C,/,.,/,?,20.6µM,/
Clc1ccc(/C(Cc2nc3ccccc3[nH]2)=N\Nc2ccccc2)cc1,-84.4,?,?,?,?,?
COc1ccc(Nc2nnc(-c3ccc(C(=O)NCCO)cc3)c3ccccc23)cc1,.,.,.,3.3µM,6.5µM,.
CC(=O)OCCNc1cc(SC(C)C)c2nonc2c1[N+](=O)[O-],.,.,.,.,?,.
CC(C)c1ccc(C=O)cc1,/,.,/,/,/,/
CCN1C(=O)[C@@H]2[C@@H](c3ccc(-c4cccc(Cl)c4)c(OC)c3)N3CCCC[C@@]3(C(=O)OC)[C@@H]2C1=O,.,.,.,?,16µM,.
CC(C)NC(=O)C1COC2(CCN(C(=O)c3ccc(Cl)cc3)CC2)N1C(=O)c1cccc(F)c1 (stereo not drawn),/,.,/,/,/,/
O=[N+]([O-])c1ccc(N2CCN(c3nc(-c4ccc(Cl)cc4)cs3)CC2)cc1,.,.,.,?,11.6µM,.
SMILES,IL1B secr inh,ALOX12 inh,HT1080NT lethal,TDP1 cell CPT,DT40 TDP1 no CPT,HT1080 IDH1KD tx
Cc1ccc(Oc2nc3ccccn3c(=O)c2/C=C(\C#N)C(=O)Nc2c(C)n(C)n(-c3ccccc3)c2=O)c(C)c1,.,.,.,?,13µM,.
CCCCNC(=O)c1nc(C2CCN(S(=O)(=O)c3ccc(OC(F)(F)F)cc3)CC2)oc1-c1ccccc1,.,.,.,7.3µM,6.5µM,.
CCN1C(C(=O)c2ccccc2)=C(Nc2ccccc2C)c2ccccc2S1(=O)=O,?,?,.,.,?,.
O=C(Nc1ccc(-c2nc3ccccc3o2)cc1)c1ccc(Cl)c([N+](=O)[O-])c1,/,.,/,/,/,/
Cc1cccc(NC(=O)c2sc3nc4c(c(-c5cccs5)c3c2N)CN(C)CC4)c1,-86,?,.,?,?,.
C=C1CC[C@@H]2[C@](C)(CO)[C@H](O)CC[C@@]2(C)[C@@H]1C/C=C1/C(=O)OC[C@H]1O,/,/,/,3µM,2.7µM,/
COc1ccc(/C=C2\SC(=O)N(CCC(=O)N3CCN(C)CC3)C2=O)cc1,.,.,.,.,?,.
CNC(=O)c1cccc(NC(=O)CSCc2csc(-c3ccccc3)n2)c1,/,.,/,/,/,/
N#Cc1ccc2[nH]ccc2c1,/,.,/,/,/,/
CCCCOC(=O)n1c(=O)oc2cc(S(=O)(=O)N3CCCCC3)ccc21,.,.,.,?,?,.
CCOc1ccc(NC(=O)c2cc(C)nc3c2c(C)nn3-c2ccc(C)cc2)cc1,/,.,/,?,.,/
O=C(C1CCC1)N1CC[C@H]2COC(=O)N2c2ccccc2C1,/,.,/,/,/,/
O=c1[nH]c2ccccc2cc1CN(Cc1cccnc1)S(=O)(=O)c1ccc(Cl)cc1,-60.6,.,.,?,25.9µM,.
O=C(c1ccc2ncsc2c1)N(Cc1ccco1)Cc1cccs1,/,.,/,/,/,/
COc1cccc2cc(-c3csc(-c4ccccc4)n3)c(=O)oc12,/,.,/,/,/,/
CC1CCN(c2nc3c(c(=O)n(C)c(=O)n3C)n2Cc2ccccc2)CC1,-62,.,.,.,?,.[9.24 µM]
O=C(/C=C/c1ccc(Cl)cc1Cl)N1CCN(c2ccc([N+](=O)[O-])c(N3CCOCC3)c2)CC1,.,.,.,?,23µM,.
CC(=O)Nc1cccc(-c2ccnc3c2CC(C(=O)NCc2cccc(Cl)c2)O3)c1 (stereo not drawn),.,.,?,3.3µM,4.1µM,?
CC(C)(C)[C@H]1COC(=O)[C@H](NC(=O)OCC2c3ccccc3-c3ccccc32)C/C=C\C[C@@H](CC(=O)N(CCO)Cc2ccccc2)C(=O)N1,.,?,?,9.2µM,23.1µM,.
CCN(CC)c1nc2ccccc2nc1C(=O)Nc1cc(C)ccc1C,/,.,/,/,/,/
CN1CCc2c(sc(NC(=O)c3ccc(C(=O)c4ccccc4)cc3)c2C(N)=O)C1,.,?,.,.,.,.
Cc1ccccc1-c1nc(NC(C)C)nc2ccsc12,.,?,.,?,?,.
CCC(C)NC(=O)Cn1nc(C)c2sc(-c3ccccc3)nc2c1=O (stereo not drawn),/,.,/,/,/,/
O=C(NC(c1ccc(F)cc1)c1ccc2ccccc2n1)C1CCN(Cc2ccc3ccccc3n2)CC1 (stereo not drawn),.,16µM,?,?,18µM,23µM
